Compound activity as filed in PubChem BioAssay.
This is a sample that favours compounds with a hit; in the whole collection about 3.4% have one here.
FBW7 act: FBW7 E3 ligase activators, primary screen, biochemical, AlphaScreen, human | F-box/WD repeat-containing protein 7 (Homo sapiens), Q969H0 | AlphaScreen FBW7–phospho-cyclin E peptide binding, activator screen | normalized activity (activation), % at 26.1 µM | 0.13% of 650,000 active | AID 1259310, 2017; in the data active means normalized activity above about 1.9%;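 further: purified mutant Fbw7 with reduced substrate affinity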
TEAD-YAP block: TEAD-YAP interaction inhibition, primary screen, TEAD-YAP interaction inhibitor project, luminescence, HEK-TIYL cells | AID 1259422, 2018 | TEAD-Gal4/YAP UAS-luciferase luminescence | inhibition, % at 9.12 µM | 1.4% of 640,000 active; in the data active means inhibition above about 32%;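 further: 0% = median of test compound wells and 100% = reference inhibitor wells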
MITF inh: MITF inhibitors, primary screen, biochemical, AlphaScreen, human; AlphaScreen MITF homodimerization, bead proximity signal; inhibition, % at 2.6 µM; 0.91% of 650,000 active; in the data active means inhibition above about 50%;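 further: 0% = vehicle wells with protein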
GPR151 activ: activators of human GPR151, primary screen, cell-based, PathHunter beta-arrestin, luminescence; PathHunter beta-arrestin GPR151 cells; activation, % at 11.2 µM; AID 1508602, 2020; 1% of 650,000 active; in the data active means activation above about 4.9%;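 further: 0% = median of compound wells and 100% = cells with positive control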
Target sequence (Q8TDV0 whole entry, looked up): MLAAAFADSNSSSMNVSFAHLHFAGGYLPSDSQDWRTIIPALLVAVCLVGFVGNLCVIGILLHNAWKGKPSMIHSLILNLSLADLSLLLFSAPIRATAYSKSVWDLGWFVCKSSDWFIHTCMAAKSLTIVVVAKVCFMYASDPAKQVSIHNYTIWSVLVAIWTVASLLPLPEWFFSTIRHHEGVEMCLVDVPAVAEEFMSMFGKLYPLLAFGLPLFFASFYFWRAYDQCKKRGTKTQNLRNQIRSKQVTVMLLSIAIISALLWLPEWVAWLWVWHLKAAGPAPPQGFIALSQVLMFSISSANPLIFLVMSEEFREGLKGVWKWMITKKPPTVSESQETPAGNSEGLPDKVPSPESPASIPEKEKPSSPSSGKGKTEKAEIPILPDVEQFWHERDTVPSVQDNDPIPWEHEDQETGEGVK
GPR151 confirm: GPR151 activators, triplicate retest, confirmation, cell-based, PathHunter beta-arrestin, luminescence. GPR151 PathHunter beta-arrestin cells, 90 min; % of EA-reagent control over plate median. shares compounds with GPR151 activ. 6,700 tested, under 10 active. activation, % at 11.2 µM;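 active means mean percent activation across replicates above the confirmation screen cutoff of 4.91%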
GPR119 ag: GPR119 activators in beta-arrestin cells, counter-screen for GPR151 activator project, cell-based, PathHunter beta-arrestin, luminescence, triplicate; 90 min; 0 = compound-well median, 100 = enzyme-acceptor control; shares compounds with GPR151 activ; activation, % at 11.2 µM; 0.3% of 6,700 active;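 active means mean percent activation in the counterscreen above 29.09%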;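 further: counterscreen on off-target GPR119 to flag nonselective hits from the GPR151 activator screen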
An asterisk follows results filed as active; x = not tested or not shown.

SMILES	FBW7 act	TEAD-YAP block	MITF inh	GPR151 activ	GPR151 confirm	GPR119 ag
CCCOc1ccccc1NC(=O)COc1ccc(C#N)cc1	0	5	5	12*	0	3
Cc1ccc(CCNC(=O)CN2CCN(Cc3cccc(C)c3)C2=O)cc1	0	8	-4	5.5*	0	-12
COc1ccc(C2C(C(N)=O)=C(C)Nc3nnnn32)cc1OCc1ccccc1 (stereo not given)	0	-1	1	-1	x	x
Cc1nnc(SCC(=O)Nc2ccc(C)c([N+](=O)[O-])c2)s1	0	9	18	7.3*	-1	-6
CC1CC(=O)N(Cc2ccccc2)c2ccccc2S1 (stereo not given)	0	11	6	0	x	x
c1ccc(Oc2cccc(OCCCN3CCNCC3)c2)cc1	0	-13	31	2	x	x
NS(=O)(=O)c1ccccc1NC(=O)c1c(O)c2cccc3c2n(c1=O)CC3	0	-9	-5	5.2*	-1	-10
COc1ccccc1-c1nc2s/c(=C\c3cccc([N+](=O)[O-])c3)c(=O)n2n1	0	4	2	7.8*	0	1
CN=C1CN(O)C(c2ccccc2Cl)=c2cc(Br)ccc2=N1	0	-1	14	0	x	x
CS(=O)(=O)N(CC(=O)Nc1cccc(Cl)c1Cl)c1cccc(F)c1	0	-13	-1	5.3*	0	2
Cc1nc2ccccc2n1CCNS(=O)(=O)c1ccc(F)cc1	0	-12	34	6.4*	1	6
Cc1ccccc1/[N+]([O-])=C/c1ccc(OC(F)F)cc1	0	7	-6	-2	x	x
CCOc1ccc(CN2CCN(Cc3ccc(O)c(OC)c3)CC2CCO)cc1 (stereo not given)	0	-7	2	0	x	x
CCOc1c(S(=O)(=O)NCc2ccco2)ccc(Cl)c1Cl	0	5	13	6.3*	-2	-15
CC(=O)NS(=O)(=O)c1ccc(NC(=O)COc2ccc(Br)cc2)cc1	0	6	7	5.8*	-1	-12
CCOc1ccc(NC(=O)C2c3cccc[n+]3CC(=O)N2c2ccccc2O)cc1 (stereo not given)	0	-35	9	5.1*	-1	0
COc1ccc(CCC(C)NCCCn2ccnc2)cc1 (stereo not given)	0	4	43	-1	x	x
COc1ccc(N2CCN(C(C)c3nnnn3C(C)(C)C)CC2)cc1 (stereo not given)	0	-1	-9	0	x	x
CCN1CC=C2C(C#N)=C(N)C(C#N)(C#N)C(c3c(OC)ccc4ccccc34)C2C1 (stereo not given)	0	-8	9	5.6*	-1	-12
COc1ccc(Br)cc1CNC1CCCC1	0	-10	31	-1	x	x
COCCN1C(=O)C(O)=C(C(=O)c2cc3ccccc3o2)C1c1cccc([N+](=O)[O-])c1 (stereo not given)	0	8	10	5.7*	-1	-11
C=CCn1c(SCC(=O)NCc2ccc3c(c2)OCO3)nc2sc3c(c2c1=O)CCC3	0	-11	-5	-1	x	x
O=C(OCC#CCSc1nnc(-c2ccco2)o1)C1=CC2C=CC=CC2OC1=O (stereo not given)	0	-32	1	-1	x	x
COc1ccc2c(c1)O[C@H](c1ccc3c(c1)OCO3)C(OC(=O)NCc1ccc3c(c1)OCO3)C2=O (stereo not given in full)	0	x	3	10*	1	1
COc1cccc(CN(CCN(C)C)C(=O)[C@@H](Cc2ccc(-c3cn[nH]c3)cc2)NC(=O)C(C)O)c1 (stereo not given in full)	0	-3	3	5.1*	0	-6
SMILES	FBW7 act	TEAD-YAP block	MITF inh	GPR151 activ	GPR151 confirm	GPR119 ag
CC1(C2CCN(Cc3nc(-c4ccccc4)cs3)CC2)NC(=O)NC1=O (stereo not given)	0	-6	9	5.6*	0	-2
COc1ccc(Nc2nc(N3CCN(C)CC3)c3ccccc3n2)cc1	0	2	4	9.5*	1	-3
C=CCc1cc(OC)ccc1OCCN1CCCCC1	0	-2	33	0	x	x
c1ccc2c(c1)CCN(c1nc(NC3CC3)c3ncn(-c4ccsc4)c3n1)C2	0	25	-1	2	x	x
COC(=O)C1=C(C)N(Cc2ccccc2)C(=O)NC1c1ccccc1[N+](=O)[O-] (stereo not given)	0	1	4	-1	x	x
COc1ccc(CNC(=O)CN(C)S(=O)(=O)c2ccc(Cl)cc2)cc1	0	4	13	5.4*	0	-5
O=C(NCCn1ccc2ccccc21)c1ccc(-n2cc(NC(=O)c3ccoc3)cn2)cc1	0	-8	8	0	x	x
COc1ccc(NC(=S)NC(=O)c2ccc3c(c2)OCO3)c([N+](=O)[O-])c1	0	2	4	7.0*	-1	-11
COc1cc(C(=O)CSc2nnnn2C)cc(OC)c1OC	0	4	-5	0	x	x
CCOC(=O)c1cnc2nc(-c3ccco3)[nH]n2c1=O	0	1	10	-3	x	x
CC(C)(C)C1=NN(CCC(=O)O)C(=O)c2cc3ccccc3n2C1	0	0	-2	7.7*	0	10
CCOC(=O)c1ccccc1NC(=O)CN(c1ccc(OC)c(Cl)c1)S(C)(=O)=O	0	-3	13	0	x	x
CCOC(=O)c1ccc(N2C(=O)C(=O)/C(=C(/O)c3ccc(OC)cc3)C2c2ccc(C)cc2)cc1 (stereo not given)	0	3	-4	-1	x	x
COc1cccc(-n2nnc3c(N4CCN(S(=O)(=O)c5cc(F)ccc5F)CC4)ncnc32)c1	0	2	-5	6.0*	-1	-4
Cc1ccccc1-n1c(O)c(C=NCCCC(C)C)c(=O)[nH]c1=O	0	10	-3	8.5*	0	13
COc1cccc(OC)c1C(=O)Nc1ccc(I)cc1Cl	0	-6	-25	-1	x	x
O=C(O)C1CCCN(c2ncnc3scc(-c4ccccc4)c23)C1 (stereo not given)	0	-5	4	18*	-1	-4
Cc1ccc(C2=CC(c3ccccc3)n3nnnc3N2)cc1 (stereo not given)	0	-12	-3	7.3*	0	-1
CC(C)c1[nH]nc2c1C(c1ccccc1F)C(C#N)=C(N)O2 (stereo not given)	0	8	4	0	x	x
